Measurements as given in PubChem BioAssay AID1159580 (chemical genetic matrix, 2015).
Where “and” joins values, the source holds several entries; their conditions need not be identical. Identical values can stand only once. About 2,000 (36%) of roughly 5,500 compounds were called active. Inconclusive results (about 18%) are left out. Cut-off read from the data, not from the text of the source: active = normalized growth mostly below about 0.91 (no sharp cut-off); inconclusive = no clear call, values can overlap the other calls; inactive = mostly above about 0.92. The list shows a part of the results.

Experiment: chemical genetic growth profiling, strain panel (AID 1159580);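 note: tested at 20 µM; growth read once vehicle control cultures reached saturation at 30 °C; 1 = growth at the plate median or of vehicle wells; lower values mean less growth of the strain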
Details: S. cerevisiae deletion strains, growth OD

Measured: normalized growth

CC1=C2CCC3C(CC[C@]4(C)C(=O)CCC34)[C@@]2(C)CCC1=O (some centres not stated)
active: locus YAL021C, strain ccr4, active compounds read low 0.899 | locus YBR021W, strain FUR4, active compounds read low 0.798 | locus YDL192W, strain arf1, active compounds read low 0.916 | locus YDR137W, strain rgp1, active compounds read low 0.693 | locus YDR195W, strain ref2 1.15 [resistant] | locus YDR392W, strain spt3, active compounds read low 0.565 | locus YDR502C, strain sam2, active compounds read low 0.895
inactive: locus YAL013W, strain DEP1, active compounds read low 0.961 | locus YAL026C, strain drs2, active compounds read low 0.978 | locus YAL030W, strain snc1, active compounds read low 0.993 | locus YBL061C, strain skt5, active compounds read low 0.997 | locus YBR009C, strain hhf1, active compounds read low 0.956 | locus YBR023C, strain chs3, active compounds read low 0.977 | locus YBR171W, strain sec66, active compounds read low 0.977 | locus YBR229C, strain ROT2, active compounds read low 0.981 | locus YBR231C, strain swc5, active compounds read low 1.04 | locus YBR279W, strain paf1, active compounds read low 0.972 | locus YCL011C, strain gbp2, active compounds read low 0.968 | locus YCL016C, strain dcc1, active compounds read low 0.947 | locus YCL029C, strain bik1, active compounds read low 0.969 | locus YCL061C, strain MRC1, active compounds read low 0.967 | locus YCL069W, strain vba3, active compounds read low 0.983 | locus YCR088W, strain abp1, active compounds read low 1.01 | locus YDL005C, strain med2, active compounds read low 0.993 | locus YDL035C, strain GPR1, active compounds read low 0.922 | locus YDL040C, strain nat1, active compounds read low 0.999 | locus YDL074C, strain BRE1, active compounds read low 0.915 | locus YDL101C, strain DUN1, active compounds read low 0.986 | locus YDL134C, strain PPH21, active compounds read low 0.981 | locus YDL185W, strain tfp1, active compounds read low 0.962 | locus YDR001C, strain nth1, active compounds read low 0.997 | locus YDR069C, strain doa4, active compounds read low 1 | locus YDR101C, strain arx1, active compounds read low 0.982 | locus YDR150W, strain NUM1, active compounds read low 0.986 | locus YDR159W, strain sac3, active compounds read low 0.998 | locus YDR162C, strain NBP2, active compounds read low 0.842 | locus YDR297W, strain sur2, active compounds read low 0.995 | locus YDR318W, strain mcm21, active compounds read low 0.941 | locus YDR334W, strain swr1, active compounds read low 1.01 | locus YDR335W, strain msn5, active compounds read low 0.961 | locus YDR388W, active compounds read low 0.946 | locus YEL003W, strain gim4, active compounds read low 0.971 | locus YEL037C, strain rad23, active compounds read low 0.985 | locus YEL061C, strain CIN8 (second series), active compounds read low 0.992 | locus YEL061C, strain CIN8, active compounds read low 0.967 | locus YER015W, strain faa2, active compounds read low 0.964 | locus YER016W, strain bim1, active compounds read low 0.991 | locus YER110C, active compounds read low 0.957 | locus YER111C, strain swi4, active compounds read low 0.989 | locus YER155C, strain BEM2 (second series), active compounds read low 0.904 | locus YER155C, strain BEM2, active compounds read low 0.997 | locus YER167W, strain BCK2, active compounds read low 0.931 | locus YFR010W, strain ubp6, active compounds read low 1.02 | locus YGL078C, strain dbp3, active compounds read low 0.947 | locus YGL086W, strain mad1, active compounds read low 0.936 | locus YGL167C, strain pmr1, active compounds read low 0.963 | locus YGL173C, strain kem1, active compounds read low 1 | locus YGL227W, strain vid30, active compounds read low 1.01 | locus YGL240W, strain doc1, active compounds read low 0.941 | locus YGL248W, strain PDE1, active compounds read low 0.981 | locus YGL253W, strain hxk2, active compounds read low 0.979 | locus YGR078C, strain PAC10, active compounds read low 0.959 | locus YGR135W, strain pre9, active compounds read low 0.902 | locus YGR229C, strain SMI1, active compounds read low 0.962 | locus YGR252W, strain gcn5, active compounds read low 0.836 | locus YHR013C, strain ard1, active compounds read low 0.943 | locus YHR027C, strain rpn1, active compounds read low 0.995 | locus YHR030C, strain SLT2, active compounds read low 0.975 and 0.95 | locus YHR079C, strain IRE1 (second series), active compounds read low 0.986 | locus YHR079C, strain IRE1, active compounds read low 0.941 | locus YHR094C, strain hxt1, active compounds read low 0.984 | locus YHR129C, strain ARP1, active compounds read low 0.991 | locus YHR142W, strain chs7, active compounds read low 0.92 | locus YHR200W, strain rpn10, active compounds read low 0.955 | locus YIL066C, strain RNR3, active compounds read low 0.937 | locus YIL073C, strain SPO22, active compounds read low 0.861 | locus YIL125W, strain kgd1, active compounds read low 0.971 | locus YIR030C, strain dcg1, active compounds read low 0.971 | locus YJL092W, strain hpr5, active compounds read low 0.992 | locus YJL095W, strain BCK1 (second series), active compounds read low 0.992 | locus YJL095W, strain BCK1, active compounds read low 0.889 and 0.943 | locus YJL115W, strain asf1, active compounds read low 0.985 | locus YJL129C, strain trk1, active compounds read low 0.93 | locus YJL134W, strain LCB3, active compounds read low 0.983 | locus YJL154C, strain vps35, active compounds read low 0.993 | locus YJL164C, strain tpk1, active compounds read low 0.938 | locus YJL166W, strain qcr8, active compounds read low 0.963 | locus YJL168C, strain set2, active compounds read low 0.978 | locus YJL187C, strain SWE1 (second series), active compounds read low 0.985 | locus YJL187C, strain SWE1, active compounds read low 0.989 | locus YJR043C, strain POL32, active compounds read low 0.99 | locus YJR066W, strain TOR1, active compounds read low 0.852
